In assay [1] the target is T1, Aspartate--tRNA(Asp/Asn) ligase (Mycobacterium tuberculosis (strain ATCC 25618 / H37Rv)) (UniProt P9WFW3). Note: in the data most compounds retested in dose-response had high values.
T1 sequence (whole entry): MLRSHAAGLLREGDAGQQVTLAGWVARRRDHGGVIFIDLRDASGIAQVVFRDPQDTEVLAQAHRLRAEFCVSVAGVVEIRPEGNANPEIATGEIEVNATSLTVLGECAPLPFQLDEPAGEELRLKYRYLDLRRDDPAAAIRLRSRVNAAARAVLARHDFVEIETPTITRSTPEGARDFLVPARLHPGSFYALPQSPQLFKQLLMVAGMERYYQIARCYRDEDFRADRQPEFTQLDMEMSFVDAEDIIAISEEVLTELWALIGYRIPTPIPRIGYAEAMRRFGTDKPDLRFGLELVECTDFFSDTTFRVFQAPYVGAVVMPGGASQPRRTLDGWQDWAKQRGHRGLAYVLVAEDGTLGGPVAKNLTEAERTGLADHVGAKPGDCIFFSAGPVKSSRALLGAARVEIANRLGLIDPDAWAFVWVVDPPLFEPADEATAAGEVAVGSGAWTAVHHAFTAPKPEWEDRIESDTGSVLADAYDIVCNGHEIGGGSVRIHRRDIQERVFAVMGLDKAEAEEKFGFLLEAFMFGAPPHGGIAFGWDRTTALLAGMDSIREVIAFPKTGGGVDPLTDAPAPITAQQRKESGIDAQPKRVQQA
The experiment in a line: Assay for Asp RNA synthetase-1 from Mycobacterium tuberculosis. To be noted: 30 µM. The arrangement: scale not given: direction of the effect not stated beside the values. In kind it is functional.

The target of assay [2] is Shiga toxin 2 (Escherichia coli O157:H7) (UniProt P09385+P09386). The experiment in a line: E. coli 0.157:H7 Shiga Toxin SOP - stx2 screening assay. In kind it is functional. The arrangement: scale not given: direction of the effect not stated beside the values. Conditions: 30 µM.

For `Cc1cc(CN2CC[C@H]3C[C@H](C(=O)N4CCC(C)CC4)O[C@H]3C2)no1`, the Percent Effect in assay [1] worked out at 1.91%; in assay [2], 0.444%.

With `Cc1nc(C2CCCN2CC(=O)N(Cc2ccsc2)C2CC2)no1` (stereo not given), the values for the Percent Effect in assay [1] and in assay [2] were 0.787% and 0.717%, respectively.

With `Cc1ccc(CN(C)CC(=O)NC2(C)CCS(=O)(=O)C2)cc1` (stereo not given), the results for the Percent Effect in assay [1] and in assay [2] were 1.84% and -25.3%, respectively.

For the compound `Cc1cc(C)nc(CCNC(=O)[C@H]2CNC[C@@H](C(=O)N3CCCC3)C2)n1`, the Percent Effect in assay [1] was -2.14%; in assay [2], -37.4%.

On to `CC(=O)N(Cc1noc(C)n1)C1CCN(Cc2cc(C)on2)C1` (stereo not given), for which the figures for the Percent Effect in assay [1] and in assay [2] were 4.07% and 11%, respectively.

As to `CCCNC(=O)c1c(-n2cnnn2)sc2c1CCC2`, the Percent Effect in assay [1] is 1.26%; in assay [2], -42%.

As for `CC(C)Oc1ncccc1CNC(=O)c1ccco1`, the Percent Effect in assay [1] is -4.72%; in assay [2], -7.65%.

Consider `O=C1NCCN(CC2CC2)C12CCN(Cc1ccco1)CC2`, for which the Percent Effect is 24.3% in assay [1] and -8.3% in assay [2].

Regarding `Cc1nn(C)c(C)c1C1COCCN1C(=O)c1n[nH]c2ccccc12` (stereo not given), the Percent Effect was -1.46% in assay [1] and -15.4% in assay [2].

As for `Cc1noc(C2CCN(Cc3cc(=O)n(C)c(=O)n3C)CC2)n1`, the Percent Effect in assay [1] was -4.37%; in assay [2], -1.09%.

As for `Cc1nc(C)c(CC(=O)Nc2ncc(C)s2)c(=O)[nH]1`, the Percent Effect was -3.61% in assay [1] and 30.1% in assay [2].

Consider `Cc1n[nH]c(C)c1C1CCCN1C(=O)NCCSC(C)(C)C` (stereo not given), for which the results for the Percent Effect in assay [1] and in assay [2] were 3.45% and -9.79%, respectively.

Take `Cc1cccc(-c2nc(C)nn2CC(=O)NC2CCCC2)c1`: the Percent Effect is -5.28% in assay [1] and -29.1% in assay [2].

Regarding `Cc1cnn(CC2CCCN2Cc2cc(=O)n3cccc(C)c3n2)c1` (stereo not given), the Percent Effect in assay [1] turned out to be 3.68%; in assay [2], 8%.

On to `OCc1ccc(Cl)c(NCc2cccnc2)c1`, for which the Percent Effect in assay [1] is 1.83%; in assay [2] it was -19.3%.

Consider `c1cnc(OCc2nnc3n2CCN(CC2CC2)C3)nc1`, for which the results for the Percent Effect in assay [1] and in assay [2] were 1.75% and 4.75%, respectively.

As to `CC(C)n1ncc2c1NC(=O)CC21C(=O)Nc2c(Cl)cccc21` (stereo not given), the figures for the Percent Effect in assay [1] and in assay [2] were 4.56% and -7.34%, respectively.

`CCc1nc(C2CCCN2C(=O)CCc2cccs2)no1` (stereo not given): the Percent Effect is -0.641% in assay [1] and 24% in assay [2].

With `CC(C)(C)CC(=O)N1CC[C@@H]2[C@H](CC1)N(S(C)(=O)=O)CCS2(=O)=O`, the Percent Effect in assay [1] is -2.83%; in assay [2], -21.6%.

Turning to `Cc1cc(-c2nnc(SCC(=O)O)n2C(C)c2ccccc2)nn1C` (stereo not given), the Percent Effect in assay [1] turned out to be 2.15%; in assay [2], 2.98%.

With `CCN1CCC(CNC(=O)NCc2cc(-c3ccc(C)cc3)no2)C1` (stereo not given), the Percent Effect was 2.27% in assay [1] and -44.9% in assay [2].

`Cc1ccccc1CC1(CO)CCCN(c2ncccc2C#N)C1` (stereo not given): the figures for the Percent Effect in assay [1] and in assay [2] were 3.07% and -4.79%, respectively.

In the case of `CS(=O)(=O)NC1CCN(C(=O)NCCNc2ccccn2)CC1`, the Percent Effect is 3.96% in assay [1] and 19.1% in assay [2].

`CCN(CC)S(=O)(=O)N1CCCC(c2cccc(C(=O)O)c2)C1` (stereo not given): the Percent Effect in assay [1] was -1.97%; in assay [2] it was 9.71%.

In the case of `COc1ccccc1OCCN1CCCC(c2cc(C(N)=O)[nH]n2)C1` (stereo not given), the Percent Effect in assay [1] stood at 0.0735%; in assay [2], 5.34%.

Turning to `Cc1cccc(CN2C(=O)CC[C@@H]3[C@H]2CCN3Cc2ccc(C)s2)n1`, the figures for the Percent Effect in assay [1] and in assay [2] were 7.52% and -11.3%, respectively.

As to `CC(C)N1CCO[C@H]2CN(C(=O)c3ccoc3)C[C@H]21`, the results for the Percent Effect in assay [1] and in assay [2] were 8.86% and -1.73%, respectively.

As to `Cc1cccc(CN2CCC3(CCCN(C(=O)NC4CC4)C3)C2=O)n1` (stereo not given), the Percent Effect is 6.63% in assay [1] and -5.22% in assay [2].

As to `COc1cccc(-c2nc(C)c(C(=O)N[C@@H](C)C(=O)O)s2)c1`, the results for the Percent Effect in assay [1] and in assay [2] were -1.66% and -52%, respectively.

As to `O=C1COC2(CCN(Cc3ccccn3)CC2)CN1CC1CC1`, the Percent Effect was 4.21% in assay [1] and -7.99% in assay [2].

On to `COc1ccc(OCc2nc(C(=O)N3CC[C@H](O)[C@@H](O)C3)co2)cc1`, for which the Percent Effect is -0.903% in assay [1] and 8.98% in assay [2].

Take `CN(C(=O)NCc1ccncc1)C1CCN(c2ccccc2)C1=O` (stereo not given): the results for the Percent Effect in assay [1] and in assay [2] were -3.08% and -7.78%, respectively.

Regarding `CCN(Cc1ccco1)C(=O)Nc1cc(C(F)(F)F)c[nH]c1=O`, the results for the Percent Effect in assay [1] and in assay [2] were 3.71% and 34.2%, respectively.

Take `CN1N=C(C(=O)N(Cc2ccco2)C2CC2)CCC1=O`: the Percent Effect in assay [1] was -2.73%; in assay [2], 1.36%.

Regarding `CC(C)N(CC(N)=O)Cc1csc(Cc2ccccc2)n1`, the Percent Effect was found to be 0.228% in assay [1] and 12% in assay [2].

As to `CCc1csc(C2CCCN(C(=O)c3cnn(CC)c3)C2)n1` (stereo not given), the Percent Effect in assay [1] was 0.0599%; in assay [2] it was -7.95%.

Take `O=C(NCCOCC(F)(F)F)c1ccc(-c2ccco2)[nH]c1=O`: the Percent Effect was determined as 0.409% in assay [1] and 20.7% in assay [2].

For the compound `Cc1nc(N2CCCCC2)ncc1C(=O)N1CC(C)(C)[C@@](C)(O)C1`, the Percent Effect in assay [1] was 4.7%; in assay [2], 3.19%.

As for `CCN1CC(C(=O)N2CCC(Oc3ccccc3C)CC2)CC1=O` (stereo not given), the Percent Effect in assay [1] was -1.25%; in assay [2], -32.1%.

On to `Cc1nc(C2CCCN(C(=O)c3scnc3C)C2)no1` (stereo not given), for which the Percent Effect in assay [1] was found to be 1.59%; in assay [2], 5.86%.

Consider `Cn1cc(CN2CCn3c(CNC(=O)c4cccn4C)cnc3C2)cn1`, for which the Percent Effect in assay [1] was 12.8%; in assay [2], -22.6%.

Take `CC(Cn1cccn1)NCc1csc(-c2ccccc2F)n1` (stereo not given): the Percent Effect is -4.2% in assay [1] and -6.96% in assay [2].

Take `CN(C)c1ncc(-c2cc(C(=O)O)n(CC3CC3)c2)cn1`: the Percent Effect in assay [1] came to 0.577%; in assay [2], 2.77%.

Turning to `CC(C)c1nc2n(n1)CC(NCc1nc(-c3cccnc3)no1)CC2` (stereo not given), the Percent Effect in assay [1] was -2.88%; in assay [2] it was -31.5%.

In the case of `O=C1NCCN(CC2CC2)C12CCN(Cc1ccc3c(c1)OCO3)CC2`, the Percent Effect in assay [1] is 11.3%; in assay [2], -21.2%.

With `Cc1nc(C)n(CC2CCCCN2Cc2nnc(C3CC3)o2)n1` (stereo not given), the Percent Effect in assay [1] is 1.18%; in assay [2], -4.29%.

`O=C(NCc1cccs1)[C@H]1CC[C@@H]2[C@@H](CCN2c2ncccn2)O1`: the Percent Effect in assay [1] is 3.22%; in assay [2], -3.66%.

Consider `O=C(c1cc(COc2ccc3c(c2)OCO3)[nH]n1)N1CC=CC1CO` (stereo not given), for which the Percent Effect in assay [1] is 1.75%; in assay [2], -30.9%.

For the compound `O=S(=O)(CCN1CCOC(Cn2cccn2)C1)C(F)(F)F` (stereo not given), the results for the Percent Effect in assay [1] and in assay [2] were 8.08% and 191%, respectively.

On to `COc1cccc(CN(C)C(=O)Nc2ccc3c(c2)OCCO3)c1`, for which the figures for the Percent Effect in assay [1] and in assay [2] were 16.5% and -9.02%, respectively.
